From the supplement of paper PMC3334620
In all, about 33,000 sequences were measured (“E-score (-0.5 to 0.5)”: median about -0.043, highest 2% from about 0.37 on). For the sample, the highest values were picked, then their nearest neighbours and some sequences at random.

biological target: T1, Upc2 (UniProt Q12151); assay: PBM E-score (8-mer binding enrichment) (E-score (-0.5 to 0.5)); higher = stronger / more preferred TF binding; settings: protein concentration: 200 nM; construct: GST-full length
T1 sequence: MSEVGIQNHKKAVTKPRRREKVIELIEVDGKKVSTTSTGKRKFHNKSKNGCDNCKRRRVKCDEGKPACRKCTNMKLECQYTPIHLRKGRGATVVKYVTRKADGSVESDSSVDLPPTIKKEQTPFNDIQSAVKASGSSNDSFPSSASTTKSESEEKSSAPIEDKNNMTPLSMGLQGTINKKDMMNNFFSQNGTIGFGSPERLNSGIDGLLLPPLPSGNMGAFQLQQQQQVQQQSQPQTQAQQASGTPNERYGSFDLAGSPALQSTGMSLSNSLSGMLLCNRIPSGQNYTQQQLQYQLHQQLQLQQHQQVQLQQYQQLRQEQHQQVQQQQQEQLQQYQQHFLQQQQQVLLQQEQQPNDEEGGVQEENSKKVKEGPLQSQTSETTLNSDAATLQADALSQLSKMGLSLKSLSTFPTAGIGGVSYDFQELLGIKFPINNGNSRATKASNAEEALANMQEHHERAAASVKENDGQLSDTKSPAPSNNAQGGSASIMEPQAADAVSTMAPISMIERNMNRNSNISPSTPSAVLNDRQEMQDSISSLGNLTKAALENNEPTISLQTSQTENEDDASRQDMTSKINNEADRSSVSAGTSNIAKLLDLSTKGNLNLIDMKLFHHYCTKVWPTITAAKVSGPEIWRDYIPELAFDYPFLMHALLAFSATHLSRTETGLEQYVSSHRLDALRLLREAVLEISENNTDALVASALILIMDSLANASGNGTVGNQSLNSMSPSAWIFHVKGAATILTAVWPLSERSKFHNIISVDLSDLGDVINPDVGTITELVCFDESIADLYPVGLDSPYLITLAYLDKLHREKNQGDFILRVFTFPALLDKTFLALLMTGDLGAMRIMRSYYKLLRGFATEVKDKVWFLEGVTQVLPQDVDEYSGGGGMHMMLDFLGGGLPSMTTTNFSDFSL
Description: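 Universal 'all 10-mer' protein binding microarrays (Agilent AMADID 015681) probed with GST-tagged S. cerevisiae TFs (full-length or DBD) made by in vitro transcription/translation (PURExpress), about 100-200 nM. Bound TF was detected with fluorescent anti-GST. Each ungapped 8-mer (which stands for itself and its reverse complement) is scored by the PBM enrichment score (E-score), a modified Wilcoxon-Mann-Whitney statistic from -0.5 to +0.5, computed with the Universal PBM Analysis Suite. Scale: above 0.35 generally sequence-specific binding.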

| Sequence | PBM E-score |
| --- | --- |
| CTTAACCA | -0.0796 |
| GCCGTATA | 0.48 |
| AAATCTCC | -0.271 |
| CGTCGATC | -0.0198 |
| CTTGGATA | -0.103 |
| CACGTATA | 0.433 |
| AAAAACTG | -0.0494 |
| CCCGCCAA | 0.00973 |
| GTAATGAC | 0.109 |
| GACGAACC | 0.0416 |
| ACACCGAG | -0.024 |
| ACTTATGG | -0.159 |
| AACGATGT | 0.388 |
| GTATATAC | 0.395 |
| GCCGTACA | 0.4 |
| CCTCGTTA | 0.399 |
| ACCGTTTC | 0.244 |
| CGGATACC | 0.0516 |
| ACGAGCTC | 0.404 |
| CTGCTCAC | 0.00302 |
| GAAACGGA | 0.199 |
| AAGTCGTC | 0.121 |
| GATACGCA | 0.276 |
| CTTCGTGA | 0.112 |
| AGTGTACC | -0.0597 |
| CCTAGCGA | -0.299 |

| Sequence | PBM E-score |
| --- | --- |
| GGCGTATA | 0.434 |
| GCGTTCAA | 0.173 |
| TCACCTGA | -0.284 |
| CCGTAGAA | 0.118 |
| AAAGATTC | 0.0374 |
| AGCGTATC | 0.166 |
| TCAGATGA | -0.197 |
| TTATCCAA | 0.0246 |
| TCTACGAA | 0.335 |
| AACCGTAC | 0.311 |
| CGATACGA | 0.464 |
| CGTTCCCC | 0.333 |
| TGACGACA | 0.0658 |
| CACGATAG | -0.187 |
| CGTCGTGC | 0.0916 |
| ATGCGACG | 0.306 |
| CGACGACG | 0.0684 |
| CACGAGCA | -0.0761 |
| TAGTACCA | -0.148 |
| TTCAGCAA | -0.0506 |
| CCGCTTAA | 0.268 |
| GCGTTTGA | 0.151 |
| CGCCTTAG | -0.169 |
| CATATACA | 0.05 |
| ACTTACGA | 0.382 |
| CCACGTTA | 0.136 |

| Sequence | PBM E-score |
| --- | --- |
| GGGTTTAC | 0.144 |
| CGCACTAC | -0.0438 |
| AAGCGACT | 0.243 |
| CGACTCTC | 0.179 |
| CGGTACGA | 0.474 |
| GGTTTGGA | -0.0119 |
| GGCTACTA | -0.0652 |
| ATGAGTGG | -0.126 |
| CGTTGTTA | 0.0821 |
| GGTTGACA | -0.0866 |
| CCCCTATA | 0.0494 |
| AGGTTCAA | -0.0255 |
| CCTATAGC | -0.286 |
| ATGACTCA | 0.029 |
| ACCGATCT | -0.0555 |
| GAACGAGA | 0.457 |
| ACGACGCT | 0.361 |
| GGTATGAC | -0.204 |
| GACGTTAA | 0.154 |
| GACGAGTC | 0.0657 |
| GAATCGCA | -0.0934 |
| AATAAGTA | 0.0339 |
| ATCCCGTA | 0.373 |
| CTTACGAA | 0.399 |
| GCACGGGA | 0.0149 |
| ATGTCGTA | 0.45 |

| Sequence | PBM E-score |
| --- | --- |
| TAACGGGA | 0.0733 |
| GCACGAGC | -0.0167 |
| CCCGTAAC | 0.248 |
| GGGAGGTA | 0.132 |
| AACGATAC | 0.413 |
| CCCTATAC | 0.342 |
| ACGAACCG | 0.378 |
| CTGCAGAC | -0.0383 |
| AGTAAAGA | -0.212 |
| GAAACGCC | 0.0519 |
| CCATACGG | 0.396 |
| GCGAGGTA | 0.244 |
| AAAAAACG | 0.186 |
| ATTAAACG | 0.461 |
| AGATCGTA | 0.387 |
| CTCGTTCA | 0.476 |
| AAGGTACC | -0.0716 |
| GGCAGAGA | -0.14 |
| ATACTCAT | -0.111 |
| ACTCGTAG | 0.353 |
| AAGAGTAG | -0.128 |
| GCGAGGAC | -0.102 |
| TCATACGA | 0.469 |
| GCGTATCA | 0.182 |
| TTCGAGAA | 0.109 |
| ACCCGTAC | 0.354 |

| Sequence | PBM E-score |
| --- | --- |
| GAAGCAGA | -0.244 |
| ACTTTACA | 0.0242 |
| CGTAACCA | 0.223 |
| CGTTAACG | 0.422 |
| CACGACAG | 0.0499 |
| AATACGGG | 0.229 |
| ATTTATAA | 0.0439 |
| GTGGACAC | -0.158 |
| CCTGGGAC | -0.25 |
| ACGATCGT | 0.438 |
| AAGAAGGC | -0.216 |
| CACGAACA | 0.0853 |
| TACGAGAA | 0.447 |
| AAGGAAAG | -0.171 |
| CTGTTTAA | 0.0306 |
| CTAAACGC | 0.416 |
| CGCAAATA | 0.0612 |
| CGGGTACA | 0.114 |
| ATCGACAG | -0.0101 |
| CGTAGGGA | -0.0318 |
| CGCTATAC | 0.392 |
| CCGCACTC | 0.195 |
| ACCGTACG | 0.383 |
| CCTACTCC | -0.318 |
| GTACGCAA | 0.247 |
| GACGAGAA | 0.0864 |

| Sequence | PBM E-score |
| --- | --- |
| TCGAGCCA | -0.0555 |
| AATCTGAA | -0.00542 |
| ACGTCTTC | 0.0586 |
| GCCGTAGA | 0.189 |
| CGCCGTTC | 0.339 |
| CTTCGCTC | 0.208 |
| AACCGTAT | 0.375 |
| CATGAGTC | -0.0488 |
| TTACGGAA | 0.258 |
| ATCGTACC | 0.455 |
| GACTGGAC | -0.215 |
| CCGATACG | 0.392 |
| GCTAACAC | -0.0792 |
| CCCATCGG | 0.0976 |
| GCGAGCTA | 0.207 |
| AGACGATA | 0.138 |
| AGAATAGA | -0.17 |
| CTACGCTA | -0.04 |
| CGCTAGAC | -0.0752 |
| CCAGAGGA | -0.256 |
| GGATACGA | 0.463 |
| GGAGTCCC | -0.172 |
| CACTCAGC | -0.223 |
| AGACGACT | 0.0557 |
| GTGGGCTA | -0.128 |
| GCGTATTA | 0.0994 |

| Sequence | PBM E-score |
| --- | --- |
| CCCGTTTA | 0.456 |
| GTATAATA | 0.375 |
| AAGATCAT | 0.0203 |
| GTAAACGA | 0.491 |
| ATGTCGTC | -0.0259 |
| CGGACTAC | -0.113 |
| CCGACGTA | 0.225 |
| GGATACTA | -0.183 |
| GTTGCAGA | -0.126 |
| TTACTCAA | 0.0201 |
| AAAAGCTG | 0.0411 |
| AATCGTAA | 0.368 |
| CTGGGTAA | -0.00044 |
| ATGTCGTG | -0.0693 |
| ACACGCTC | 0.0594 |
| ACGTAAAC | 0.345 |
| CCATAGAA | -0.25 |
| ACACGAGA | 0.244 |
| AGGAGCCT | -0.12 |
| AACTTTGT | -0.172 |
| CGCTCGTA | 0.466 |
| GGACGAGA | -0.00291 |
| ATAGTACG | 0.221 |
| AGGCGTGC | -0.0583 |
| AGTCGTAC | 0.452 |
| ACGTTTAC | 0.369 |

| Sequence | PBM E-score |
| --- | --- |
| GACGTATA | 0.424 |
| CACGAGAA | 0.0693 |
| CTATACGC | 0.458 |
| CTACGGTC | 0.109 |
| AAATGGCG | -0.0033 |
| GGTACGGA | 0.355 |
| ACTGTACT | 0.0214 |
| GGTCGTTA | 0.358 |
| CGACCGTC | -0.0557 |
| CTATCGTC | -0.0375 |
| CTGAGCTA | -0.0866 |
| CTGAACGA | 0.472 |
| TGCGAGCA | 0.21 |
| GCACGACA | 0.0592 |
| ATGATCTA | -0.00479 |
| ACATCGTA | 0.425 |
| ACAGCGGT | -0.15 |
| GCCAACGC | -0.0104 |
| CACCTAGG | -0.103 |
| TAAACGGA | 0.454 |
| ACGTACGT | 0.293 |
| CGTTTGGA | 0.428 |
| TCAGGCAA | -0.146 |
| ATCATCTA | -0.0847 |
| AGGAACGG | 0.322 |
| AATCGAGC | 0.286 |

| Sequence | PBM E-score |
| --- | --- |
| GTACGAAA | 0.442 |
| ACGGTATA | 0.274 |
| AGGATGGG | 0.00396 |
| CAAGTAAA | 0.0181 |
| CAACCTCA | -0.0655 |
| AAACGATC | 0.447 |
| ACCGTAAA | 0.368 |
| ACGAGGCT | 0.406 |
| CATCTTCA | -0.263 |
| ACGTATAG | 0.433 |
| ACCGTACA | 0.39 |
| GAACGGGA | 0.238 |
| GCGTTTTA | 0.206 |
| CGACGAGC | 0.0758 |
| AGTCCTCA | -0.296 |
| CACGAGCG | 0.17 |
| CGTTCCGA | 0.361 |
| CCGTGGCC | -0.206 |
| ACACGATC | 0.123 |
